Test results taken from the supplement of paper PMC11732987, “Enantioselective OTUD7B fragment discovery through chemoproteomics screening and high-throughput optimisation” (Communications Chemistry, 2025).

How the values were obtained:
Experiment in all cases: log2 ratio of Biotin-Ahx-Ub-VS probe labelling (fragment/DMSO); higher = less target engagement (more negative = stronger competition), active = hit call of the paper (q ≤ 0.05, log2 ratio ≤ -1)
Settings in all cases: compound concentration: 200 uM; treatment time: 3 h
USP19 = target: T1, USP19 (UniProt O94966)
T1 sequence (whole entry): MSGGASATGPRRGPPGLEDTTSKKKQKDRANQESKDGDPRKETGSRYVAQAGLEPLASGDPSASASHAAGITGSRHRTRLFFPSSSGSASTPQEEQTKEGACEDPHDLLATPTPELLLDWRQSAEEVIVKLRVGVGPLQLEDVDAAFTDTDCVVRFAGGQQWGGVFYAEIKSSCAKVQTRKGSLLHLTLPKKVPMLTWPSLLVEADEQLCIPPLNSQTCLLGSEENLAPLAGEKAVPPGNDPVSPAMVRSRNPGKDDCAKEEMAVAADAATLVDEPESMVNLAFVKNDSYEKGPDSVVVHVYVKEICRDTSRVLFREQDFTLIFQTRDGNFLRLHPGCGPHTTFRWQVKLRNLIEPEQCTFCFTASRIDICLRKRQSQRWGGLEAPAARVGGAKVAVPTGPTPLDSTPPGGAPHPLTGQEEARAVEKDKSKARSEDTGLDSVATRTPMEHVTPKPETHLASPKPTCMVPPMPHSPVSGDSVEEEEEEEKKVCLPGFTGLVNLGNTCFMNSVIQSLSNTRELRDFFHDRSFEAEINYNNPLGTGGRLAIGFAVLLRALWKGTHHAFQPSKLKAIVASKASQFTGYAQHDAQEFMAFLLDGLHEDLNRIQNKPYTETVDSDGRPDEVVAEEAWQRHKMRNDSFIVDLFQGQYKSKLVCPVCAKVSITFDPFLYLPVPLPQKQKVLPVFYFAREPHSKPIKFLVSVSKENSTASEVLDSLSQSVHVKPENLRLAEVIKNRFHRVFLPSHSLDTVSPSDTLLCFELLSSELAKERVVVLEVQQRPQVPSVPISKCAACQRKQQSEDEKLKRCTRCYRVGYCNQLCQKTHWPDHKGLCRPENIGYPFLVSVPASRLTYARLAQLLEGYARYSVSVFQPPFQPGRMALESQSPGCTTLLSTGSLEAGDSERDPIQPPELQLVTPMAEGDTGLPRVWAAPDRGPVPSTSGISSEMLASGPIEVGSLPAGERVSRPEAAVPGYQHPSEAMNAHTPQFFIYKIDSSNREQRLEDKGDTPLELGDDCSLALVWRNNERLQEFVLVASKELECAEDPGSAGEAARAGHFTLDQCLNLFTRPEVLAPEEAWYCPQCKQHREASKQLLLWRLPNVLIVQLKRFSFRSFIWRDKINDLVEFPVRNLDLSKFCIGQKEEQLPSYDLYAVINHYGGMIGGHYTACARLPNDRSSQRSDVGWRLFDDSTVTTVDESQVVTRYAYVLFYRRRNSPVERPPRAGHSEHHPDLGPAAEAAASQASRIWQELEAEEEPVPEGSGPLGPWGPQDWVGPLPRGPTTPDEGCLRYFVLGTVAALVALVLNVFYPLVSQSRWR
Procedure, shortened: (§1)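 Triplicate samples of HEK293T lysate, 495 µg each, received fragment at 200 µM or vehicle for 3 h, followed by Biotin-Ahx-Ub-VS (0.5 µM final) for 1 h. After NeutrAvidin enrichment of labelled DUBs and LysC/trypsin digestion, peptides were run by diaPASEF LC-MS/MS. The values are average log2 fragment/vehicle ratios from global-median-normalised Spectronaut label-free quantities, tested by unpaired t-test on proteins having ≥2 unique peptides.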

USP24 = USP24 (UniProt Q9UPU5)
Procedure, shortened: as §1

USP25 = target: T2, USP25 (UniProt Q9UHP3)
T2 sequence (whole entry): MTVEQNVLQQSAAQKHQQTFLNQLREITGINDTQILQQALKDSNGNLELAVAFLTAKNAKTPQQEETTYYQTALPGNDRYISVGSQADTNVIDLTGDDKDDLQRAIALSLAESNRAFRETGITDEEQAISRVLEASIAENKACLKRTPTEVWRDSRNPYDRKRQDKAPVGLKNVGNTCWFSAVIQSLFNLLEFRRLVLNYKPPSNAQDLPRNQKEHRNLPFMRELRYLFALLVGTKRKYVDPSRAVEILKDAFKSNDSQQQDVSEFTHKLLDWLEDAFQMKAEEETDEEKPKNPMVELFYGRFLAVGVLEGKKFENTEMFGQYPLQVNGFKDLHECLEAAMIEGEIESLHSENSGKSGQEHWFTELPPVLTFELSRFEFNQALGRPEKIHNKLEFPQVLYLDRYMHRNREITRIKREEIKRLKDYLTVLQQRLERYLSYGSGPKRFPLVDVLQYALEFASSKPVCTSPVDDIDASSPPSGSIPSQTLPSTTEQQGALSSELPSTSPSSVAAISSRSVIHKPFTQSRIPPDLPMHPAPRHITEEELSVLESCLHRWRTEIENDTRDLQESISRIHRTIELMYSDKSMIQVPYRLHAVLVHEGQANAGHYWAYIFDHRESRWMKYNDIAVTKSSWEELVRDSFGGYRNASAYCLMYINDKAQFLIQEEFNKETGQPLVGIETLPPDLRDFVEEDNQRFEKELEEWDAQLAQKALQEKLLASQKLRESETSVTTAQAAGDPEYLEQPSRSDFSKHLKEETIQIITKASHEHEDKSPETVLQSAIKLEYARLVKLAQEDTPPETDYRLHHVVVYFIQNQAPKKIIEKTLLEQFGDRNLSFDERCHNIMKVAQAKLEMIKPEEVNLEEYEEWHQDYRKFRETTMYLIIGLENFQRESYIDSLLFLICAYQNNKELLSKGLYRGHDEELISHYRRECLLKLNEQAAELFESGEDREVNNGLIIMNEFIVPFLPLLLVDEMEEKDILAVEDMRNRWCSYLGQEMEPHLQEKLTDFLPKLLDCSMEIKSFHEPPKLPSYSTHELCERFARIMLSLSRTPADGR
Procedure, shortened: as §1

USP28 = target: T3, USP28 (UniProt Q96RU2)
T3 sequence (whole entry): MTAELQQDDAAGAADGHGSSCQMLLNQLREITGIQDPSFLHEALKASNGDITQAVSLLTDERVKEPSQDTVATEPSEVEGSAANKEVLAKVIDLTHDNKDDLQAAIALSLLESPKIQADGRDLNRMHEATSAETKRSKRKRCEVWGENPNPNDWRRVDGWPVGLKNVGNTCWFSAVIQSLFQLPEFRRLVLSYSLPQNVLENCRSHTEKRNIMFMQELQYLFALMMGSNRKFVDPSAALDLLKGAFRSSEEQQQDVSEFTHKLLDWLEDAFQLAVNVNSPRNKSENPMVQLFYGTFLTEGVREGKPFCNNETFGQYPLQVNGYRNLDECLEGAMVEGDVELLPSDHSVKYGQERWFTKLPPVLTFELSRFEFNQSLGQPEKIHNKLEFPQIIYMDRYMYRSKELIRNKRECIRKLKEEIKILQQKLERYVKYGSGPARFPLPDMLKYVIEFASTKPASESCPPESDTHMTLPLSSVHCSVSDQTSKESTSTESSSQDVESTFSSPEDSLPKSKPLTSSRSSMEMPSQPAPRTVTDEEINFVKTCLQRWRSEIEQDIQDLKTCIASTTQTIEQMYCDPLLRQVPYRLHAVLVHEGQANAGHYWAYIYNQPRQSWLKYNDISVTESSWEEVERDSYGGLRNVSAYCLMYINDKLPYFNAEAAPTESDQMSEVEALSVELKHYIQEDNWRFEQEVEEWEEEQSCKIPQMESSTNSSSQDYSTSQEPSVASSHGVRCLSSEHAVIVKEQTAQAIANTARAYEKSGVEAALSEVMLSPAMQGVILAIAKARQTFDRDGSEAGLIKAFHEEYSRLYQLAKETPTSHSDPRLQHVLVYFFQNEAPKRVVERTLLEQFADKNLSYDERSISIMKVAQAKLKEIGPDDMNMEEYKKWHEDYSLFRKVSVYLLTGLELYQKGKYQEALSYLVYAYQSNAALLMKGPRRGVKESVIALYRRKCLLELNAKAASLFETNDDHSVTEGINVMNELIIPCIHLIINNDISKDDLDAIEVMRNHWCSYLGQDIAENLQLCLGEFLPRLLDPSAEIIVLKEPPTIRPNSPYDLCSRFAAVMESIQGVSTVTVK
Procedure, shortened: as §1

Measured: log2 ratio of Biotin-Ahx-Ub-VS probe labelling

USP24, sequence (Q9UPU5 whole entry): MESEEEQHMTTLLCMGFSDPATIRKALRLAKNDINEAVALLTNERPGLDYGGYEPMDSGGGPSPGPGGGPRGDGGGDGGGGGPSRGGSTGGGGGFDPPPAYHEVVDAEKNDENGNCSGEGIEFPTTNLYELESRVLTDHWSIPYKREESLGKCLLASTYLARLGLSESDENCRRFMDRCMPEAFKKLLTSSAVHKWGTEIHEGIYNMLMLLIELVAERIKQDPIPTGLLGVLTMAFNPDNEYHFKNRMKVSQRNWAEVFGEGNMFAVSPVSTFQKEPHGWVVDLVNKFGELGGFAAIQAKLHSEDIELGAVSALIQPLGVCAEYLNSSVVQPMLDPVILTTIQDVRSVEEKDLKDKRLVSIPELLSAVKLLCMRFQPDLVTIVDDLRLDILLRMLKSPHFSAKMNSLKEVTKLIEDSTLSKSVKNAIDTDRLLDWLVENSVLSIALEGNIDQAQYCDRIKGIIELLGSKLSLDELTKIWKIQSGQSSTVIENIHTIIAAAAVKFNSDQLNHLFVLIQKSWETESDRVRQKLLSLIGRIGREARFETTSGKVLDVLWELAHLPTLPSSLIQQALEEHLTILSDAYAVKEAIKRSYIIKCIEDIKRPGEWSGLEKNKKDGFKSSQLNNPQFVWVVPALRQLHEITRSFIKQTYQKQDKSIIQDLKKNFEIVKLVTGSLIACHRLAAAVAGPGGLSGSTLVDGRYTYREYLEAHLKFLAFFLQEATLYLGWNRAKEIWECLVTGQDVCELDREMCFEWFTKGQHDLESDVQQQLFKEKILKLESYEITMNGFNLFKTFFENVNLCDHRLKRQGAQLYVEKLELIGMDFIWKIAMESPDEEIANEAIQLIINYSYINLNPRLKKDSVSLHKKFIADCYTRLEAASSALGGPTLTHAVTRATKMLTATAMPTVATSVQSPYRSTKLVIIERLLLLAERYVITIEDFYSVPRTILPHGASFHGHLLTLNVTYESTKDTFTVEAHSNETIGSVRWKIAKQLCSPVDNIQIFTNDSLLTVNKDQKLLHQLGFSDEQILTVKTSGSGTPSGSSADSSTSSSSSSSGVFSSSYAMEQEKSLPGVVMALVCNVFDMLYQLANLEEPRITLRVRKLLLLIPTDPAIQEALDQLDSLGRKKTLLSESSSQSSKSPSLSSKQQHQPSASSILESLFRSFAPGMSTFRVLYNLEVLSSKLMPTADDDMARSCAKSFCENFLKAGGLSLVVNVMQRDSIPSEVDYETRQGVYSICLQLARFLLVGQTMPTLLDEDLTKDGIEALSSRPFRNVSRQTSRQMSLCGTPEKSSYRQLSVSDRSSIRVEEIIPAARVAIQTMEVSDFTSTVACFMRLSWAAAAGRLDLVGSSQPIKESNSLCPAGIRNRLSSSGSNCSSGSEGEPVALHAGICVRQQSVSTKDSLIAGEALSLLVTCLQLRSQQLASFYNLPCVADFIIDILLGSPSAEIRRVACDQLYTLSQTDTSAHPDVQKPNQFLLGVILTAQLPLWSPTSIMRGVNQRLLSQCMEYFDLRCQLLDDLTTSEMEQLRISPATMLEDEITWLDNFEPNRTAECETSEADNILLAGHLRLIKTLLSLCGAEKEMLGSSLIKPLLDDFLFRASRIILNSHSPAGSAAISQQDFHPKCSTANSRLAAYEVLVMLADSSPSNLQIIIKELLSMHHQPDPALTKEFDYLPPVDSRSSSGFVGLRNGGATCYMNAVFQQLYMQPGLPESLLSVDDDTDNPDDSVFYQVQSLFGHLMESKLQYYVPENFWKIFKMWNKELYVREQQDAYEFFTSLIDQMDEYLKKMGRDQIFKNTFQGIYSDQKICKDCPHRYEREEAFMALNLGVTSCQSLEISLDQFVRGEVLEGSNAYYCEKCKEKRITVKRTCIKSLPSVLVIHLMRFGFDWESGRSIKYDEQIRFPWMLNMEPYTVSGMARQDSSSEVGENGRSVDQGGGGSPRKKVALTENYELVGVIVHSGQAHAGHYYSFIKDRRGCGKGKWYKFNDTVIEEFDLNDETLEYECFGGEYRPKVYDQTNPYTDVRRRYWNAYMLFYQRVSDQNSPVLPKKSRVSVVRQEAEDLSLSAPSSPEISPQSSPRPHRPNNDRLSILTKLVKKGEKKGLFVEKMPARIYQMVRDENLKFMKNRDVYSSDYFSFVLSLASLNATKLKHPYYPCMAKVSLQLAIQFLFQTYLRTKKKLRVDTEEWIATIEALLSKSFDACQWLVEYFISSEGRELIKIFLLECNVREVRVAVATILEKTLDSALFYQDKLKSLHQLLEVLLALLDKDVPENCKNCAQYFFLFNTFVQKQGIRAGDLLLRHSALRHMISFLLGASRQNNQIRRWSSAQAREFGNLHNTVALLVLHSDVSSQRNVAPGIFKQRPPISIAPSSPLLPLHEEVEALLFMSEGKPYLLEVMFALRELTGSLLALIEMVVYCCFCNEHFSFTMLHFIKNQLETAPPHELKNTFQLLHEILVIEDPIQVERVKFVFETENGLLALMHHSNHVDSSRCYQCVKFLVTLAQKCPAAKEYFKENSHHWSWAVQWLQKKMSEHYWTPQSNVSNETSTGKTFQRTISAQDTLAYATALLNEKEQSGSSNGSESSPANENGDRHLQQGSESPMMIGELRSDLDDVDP

CC(C)n1nccc1NC(=O)CCl
inactive: USP19 -0.0967 | USP24 -0.207 | USP25 -0.514 | USP28 -0.651
